The values that follow come from the supplement of paper PMC10042075.

Several values for one entry are separate records, joined by “and”; a condition that tells them apart may be missing. Identical values can stand only once. Counter-ions that a name gives are not always drawn.

This assay has as its system LASCPC-01. Briefly: cell viability relative to DMSO control (fraction); higher = less growth inhibition (more viable cells). As to conditions: 2 µM; 72 h. Here is the method:
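High-throughput single-dose screen in the LASCPC-01 NEPC cell line in 384-well plates. Cells were treated with each compound at 2 µM for 72 h, and viability was read by CellTiter-Glo luminescence. Values are normalised to the DMSO control (compound/DMSO) from three replicates; only the 5-HT-related subset of the 7315-compound library is given.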
In the case of `COc1ccc(C(CN(C)C)C2(O)CCCCC2)cc1` (stereo not given) [Venlafaxine hydrochloride], the cell viability is 1.06.

`N#Cc1ccc(N2CCN(C(=O)COc3ccc4[nH]cc(CCN)c4c3)CC2)cc1` [Donitriptan monohydrochloride]: the cell viability was 1.08.

With `CN1C[C@H](C(=O)N[C@]2(C)O[C@@]3(O)[C@@H]4CCCN4C(=O)[C@H](Cc4ccccc4)N3C2=O)C[C@@H]2c3cccc4[nH]cc(c34)C[C@H]21` [Dihydroergotamine methanesulfonate], the cell viability was 1.18.

On to `O=[N+]([O-])c1ccc2nc(N3CCNCC3)ccc2c1` [Quipazine,6-nitro-,maleate], for which the cell viability was found to be 1.04.

Turning to `CN1c2ccccc2C(NCCCCCCC(=O)O)c2ccc(Cl)cc2S1(=O)=O` (stereo not given) [Tianeptine sodium], the cell viability came to 0.963.

`CC(N)Cc1cccc(C(F)(F)F)c1` (single isomer, unassigned; (+)) [(+)-Norfenfluramine hydrochloride] returned a cell viability of 1.09.

As to `Clc1ccc([C@]23CNC[C@H]2C3)cc1Cl` [Amitifadine hydrochloride], the cell viability was 0.896.

For `O=S1(=O)N(CCN2CC=C(c3c[nH]c4cc(F)ccc34)CC2)c2cccc3c2N1CCC3`, the cell viability came to 0.982.

For `COc1ccc2c(c1OC)CN1CCc3cc4c(cc3C1C2)OCO4` (stereo not given) [Tetrahydroberberine THB], the cell viability stood at 0.961.

With `COc1ccc2[nH]cc(C3=CCNCC3)c2c1`, the cell viability turned out to be 0.776.

Regarding `CN1C[C@H](CNC(=O)OCc2ccccc2)C[C@@H]2c3cccc4c3c(cn4C)C[C@H]21` [Metergoline], the cell viability was 0.997.

`NCCc1c[nH]c2ccccc12` [Tryptamine hydrochloride] gave a cell viability of 0.96.

In turn, `COc1ccccc1N1CCNCC1` [1-(2-Methoxyphenyl)piperazine hydrochloride] yielded a cell viability of 0.869.

Regarding `CCCN(CCC)C1CCc2cccc(O)c2C1` (stereo not given), the cell viability was found to be 0.92.

Regarding `COc1ccc2[nH]cc(CCN)c2c1` [O-Methylserotonin hydrochloride], the cell viability turned out to be 0.981.

In turn, `CN1CCN(c2nc3ccccc3nc2Cl)CC1` displayed a cell viability of 0.966.

`NCCc1c[nH]c2ccc(O)cc12` [Serotonin hydrochloride] returned a cell viability of 0.606.

With `CNCCc1c[nH]c2ccc(O)cc12` [N-omega-Methyl-5-hydroxytryptamine oxalate salt], the cell viability was found to be 1.11.

Regarding `CN1CCC[C@@H]1Cc1c[nH]c2ccc(Nc3ncccc3[N+](=O)[O-])cc12`, the cell viability is 0.897.

`c1ccc2c(N3CCNCC3)cccc2c1` [1-(1-Naphthyl)piperazine hydrochloride]: the cell viability was 1.08.

Take `C[C@H]1CNCCc2ccc(Cl)cc21` [Lorcaserin HCl]: the cell viability came out at 1.18.

In the case of `CC(N)Cc1c[nH]c2ccc(OCc3cccs3)cc12` (stereo not given), the cell viability stood at 1.18.

For the molecule `CN1C(=O)COc2c(C(=O)NC3CN4CCC3CC4)cc(Cl)cc21` (stereo not given) [Azasetron hydrochloride], the cell viability was found to be 1.44.

For the molecule `C[C@H](N)CN1CCc2ccc(Br)cc21` [VER-3323 hemifumarate salt], the cell viability is 1.16.

In the case of `C=C[C@H]1CN2CC[C@@]3(C(=O)Nc4ccccc43)[C@@H]2C[C@@H]1/C(=C\OC)C(=O)OC` [Isocorynoxeine], the cell viability turned out to be 0.677.

`CCCN(CCC)[C@@H]1CCc2cccc(O)c2C1` [R-(+)-8-Hydroxy-DPAT hydrobromide] displayed a cell viability of 1.03.

`CC(N)Cc1c[nH]c2ccc(O)cc12` (stereo not drawn) [alpha-Methyl-5-hydroxytryptamine maleate] yielded a cell viability of 1.03.

In turn, `COc1ccc(C(CN(C)C)C2(O)CCCCC2)cc1` (stereo not given) [Venlafaxine] displayed a cell viability of 1.04.

With `CN1CCC(c2c[nH]c3ccc(O)cc23)CC1`, the cell viability was 0.966 and 0.511.

As to `O=c1ccc2cc3ccoc3c(O)c2o1` [Xanthotoxol], the cell viability was 1.15.

In the case of `COc1cc2c3c(c1OC)-c1ccccc1C[C@H]3N(C)CC2` [Nuciferine], the cell viability worked out at 0.818.

Take `C[N+]1(C)C2CCC1CC(OC(=O)c1c[nH]c3ccccc13)C2` (stereo not given) [3-Tropanylindole-3-carboxylate methiodide]: the cell viability is 0.906.

`Clc1ccc(C(OCCN2CCCCC2)c2ccccc2)cc1` (stereo not given) [Cloperastine hydrochloride] showed a cell viability of 0.924.

The molecule `COc1cc(N)c(Cl)cc1C(=O)NC1CN2CCC1CC2` (stereo not given) [Zacopride hydrochloride] gave a cell viability of 0.366.

In turn, `Cc1[nH]c2ccc(O)cc2c1CCN` [2-Methyl-5-hydroxytryptamine maleate] had a cell viability of 0.982.

`CCCN(CCC)C1CCc2cccc(O)c2C1` (stereo not given) [(?-8-Hydroxy-DPAT hydrobromide]: the cell viability was 1.16.

Molecule `CC[C@@H](CO)NC(=O)[C@@H]1C=C2c3cccc4c3c(cn4C)C[C@H]2N(C)C1` [Methysergide maleate] gave a cell viability of 1.1.

In turn, `NCCc1c[nH]c2ccccc12` [Tryptamine] had a cell viability of 1.08.

`CN1CCN(c2cccc3[nH]c(=O)oc23)CC1` [Pardoprunox hydrochloride] displayed a cell viability of 1.03.

In turn, `NCCc1c[nH]c2ccc(C(N)=O)cc12` [5-Carboxamidotryptamine maleate] gave a cell viability of 1.1.
